# Assay: JC-1 mitochondrial signal, unstimulated HepG2 cells – cell-based, JC-1 fluorescence, 24 h, 100 nL compound, profiling panel (AID 1167); note: test concentration not given here
# Details: HepG2 mitochondrial potential, higher = more signal
row,Structure (SMILES),z-score
1,COc1ccc(C#Cc2ccc3c(c2)[C@]2(C(=O)N3)[C@H](c3ccccc3OCCO)N3[C@H](c4ccccc4)[C@H](c4ccccc4)OC(=O)[C@H]3[C@@H]2C(=O)Nc2nc3ccccc3s2)cc1,-3.4
2,COCCCNC(=O)[C@@]1(C)c2ccccc2C(=O)N(C(C)C)[C@H]1c1ccc(CO)cc1,0.043
3,COc1cc2c(cc1OC)CN(C(=O)[C@@H]1[C@H]3C(=O)O[C@H](c4ccccc4)[C@H](c4ccccc4)N3[C@H](c3ccc(O)cc3)[C@@]13C(=O)Nc1ccccc13)CC2,-0.574
4,COc1cccc(-c2cccc(=O)o2)c1,-1.27
5,COCCOC(=O)N1C(=O)[C@@]2(c3ccccc31)[C@H](c1ccc(O)cc1)N1[C@H](c3ccccc3)[C@H](c3ccccc3)OC(=O)[C@H]1[C@@H]2C(=O)Nc1nc2ccccc2s1,-3.87
6,O=C1O[C@@H](c2ccccc2)[C@@H](c2ccccc2)N2[C@@H](c3ccccc3OCCO)[C@]3(C(=O)Nc4ccccc43)[C@@H](C(=O)Nc3nc4ccccc4s3)[C@H]12,-2.85
7,CCCC[C@H]1OB(O)C[C@H]2C1=C(COC)Cn1c(=O)n(-c3ccccc3)c(=O)n12,0.0213
8,C=C(COC)C(=O)CC[C@@H](OC(C)=O)c1ccc(CO)o1,-0.799
9,O=C1C[C@@](C(=O)NCC(F)(F)F)(c2ccc([N+](=O)[O-])cc2)[C@@H](c2ccc(CO)cc2I)N1C1CCCCC1,0.548
10,COCCOC(=O)N1C(=O)[C@@]2(c3cc(C#CCC(C(=O)OC)C(=O)OC)ccc31)[C@H](C(=O)Nc1nc3ccccc3s1)[C@H]1C(=O)O[C@H](c3ccccc3)[C@H](c3ccccc3)N1[C@@H]2c1ccccc1OCCO,-2.23

# Source: PubChem BioAssay
